Measured values taken from PubChem BioAssay AID1159577 (Broad Institute, 2015).
Among all 1,300 compounds or so, about 240 (18%) were called active. Inconclusive results (about 8%) are left out. No rule for the calls is given here. A selection follows. Measured potencies and affinities stand elsewhere.

Experiment: HepG2 cell cytotoxicity, dose response, cytotoxicity control, cherry-picked samples (AID 1159577)
Details: HepG2 cytotoxicity counterscreen, plate reader; series mostly up to 19.5 µM

Row | SMILES | outcome
1 | COc1ccc(NC(=O)N(C)C[C@H]2Oc3ccc(NC(=O)Nc4ccc(C(F)(F)F)cc4)cc3CC(=O)N([C@H](C)CO)C[C@@H]2C)cc1 | inactive
2 | C[C@H](CO)N1C[C@H](C)[C@H](CN(C)CC2CC2)Oc2ccc(NC(=O)Nc3ccccc3)cc2CC1=O | inactive
3 | C[C@H]1CN([C@@H](C)CO)C(=O)Cc2cc(NC(=O)Nc3ccc(C(F)(F)F)cc3)ccc2O[C@@H]1CN(C)C(=O)Nc1ccc2c(c1)OCO2 | inactive
4 | C[C@H](CO)N1C[C@H](C)[C@@H](CN(C)C(=O)Nc2ccc(F)cc2)Oc2ccc(NC(=O)Nc3ccc(C(F)(F)F)cc3)cc2CC1=O | inactive
5 | C[C@@H]1CN([C@@H](C)CO)C(=O)Cc2cc(NC(=O)Nc3ccccc3)ccc2O[C@H]1CN(C)CC1CC1 | inactive
6 | C[C@H](CO)N1C[C@H](C)[C@@H](CN(C)C(=O)Nc2ccc3c(c2)OCO3)Oc2ccc(NC(=O)Nc3ccc(C(F)(F)F)cc3)cc2CC1=O | inactive
7 | O=C(c1cccc(F)c1)N1CC(=O)N2[C@H](C1)[C@@H](c1ccc(-c3cccnc3)cc1)[C@@H]2CO | inactive
8 | COCC(=O)N1CCC2(CC1)CN(Cc1cccc(OC)c1)[C@@H](CO)c1[nH]c3cc(OC)ccc3c12 | inactive
9 | C[C@@H]1CN([C@@H](C)CO)C(=O)c2cccc(NC(=O)c3nc4ccccc4s3)c2O[C@@H]1CN(C)C(=O)Nc1cccc2ccccc12 | inactive
10 | Cc1ccc(-c2ccc3c(c2)O[C@@H](CN(C)C(=O)C2CCCCC2)[C@H](C)CN([C@H](C)CO)S3(=O)=O)cc1 | inactive
11 | N#Cc1cccc(-c2ccc3c(c2)[C@H]2[C@H](CCN2C(=O)c2ccncc2)[C@H](CO)N3)c1 | inactive
12 | COc1ccc2c3c(n(C)c2c1)[C@@H](CO)NCC31CCN(Cc2ccc(-c3ccccn3)cc2)CC1 | inactive
13 | COc1ccc2c3c(n(C)c2c1)[C@H](CO)N(C(=O)Nc1ccc(F)cc1)CC31CCN(Cc2ccccn2)CC1 | inactive
14 | COc1cccc(CN2CC3(CN(Cc4ccccn4)C3)c3c([nH]c4cc(OC)ccc34)[C@@H]2CO)c1 | inactive
15 | COc1cccc(CN2CC3(CN(Cc4ccccn4)C3)c3c([nH]c4cc(OC)ccc34)[C@H]2CO)c1 | inactive
16 | COc1ccc(S(=O)(=O)N(C)C[C@@H]2OCc3ccccc3-c3c(n(C)c4ccccc34)C(=O)N([C@H](C)CO)C[C@H]2C)cc1 | inactive
17 | C[C@@H]1CN([C@@H](C)CO)C(=O)c2c(c3ccccc3n2C)-c2ccccc2CO[C@H]1CN(C)S(=O)(=O)c1ccc(C(F)(F)F)cc1 | inactive
18 | O=C(c1ccccn1)N1CC[C@H]2[C@H](CO)Nc3ccc(-c4ccccc4)cc3[C@H]21 | inactive
19 | CCC(=O)N1CCC2(CC1)CN(Cc1ccc(Cl)cc1)[C@H](CO)c1[nH]c3cc(OC)ccc3c12 | inactive
20 | Cc1ccccc1-c1ccc(C2[C@H]3CNC[C@@H]2N3S(=O)(=O)c2cccc(F)c2)cc1 (some centres undefined) | inactive
21 | N#C[C@@H]1[C@@H](c2ccc(C#Cc3ccc(F)cc3)cc2)[C@H](CO)N1C(=O)C1CCCC1 | inactive
22 | CC(C)NC(=O)N1[C@H](C#N)[C@H](c2ccc(C#CC3CCCCC3)cc2)[C@@H]1CO | inactive

Row | SMILES | outcome
23 | N#C[C@@H]1[C@@H](c2ccc(C#CC3CCCCC3)cc2)[C@H](CO)N1C(=O)Nc1ccc(F)cc1 | inactive
24 | N#C[C@@H]1[C@H](c2ccc(C#CC3CCCCC3)cc2)[C@H](CO)N1C(=O)Nc1ccc(F)cc1 | inactive
25 | OC[C@@H]1[C@@H](c2ccccc2)C2(CN(CCC(F)(F)F)C2)N1Cc1ccccc1 | inactive
26 | O=C(C[C@@H]1C[C@H]2c3cc(NC(=O)Nc4ccccc4)ccc3O[C@H]2[C@H](CO)O1)NCc1ccccc1 | inactive
27 | O=C(c1cccnc1)N1CC(=O)N2[C@H](C1)[C@@H](c1ccc(-c3cccnc3)cc1)[C@@H]2CO | inactive
28 | CN1c2ccc(-c3ccccc3)cc2[C@@H]2[C@@H](CCN2C(=O)c2ccccc2)[C@H]1CO | inactive
29 | COc1ccc(NC(=O)N2CCCCN3[C@H](CO)[C@H](c4ccc(-c5ccccc5F)cc4)[C@@H]3C2)cc1 | inactive
30 | CCS(=O)(=O)N1CC(=O)N2[C@H](CO)[C@@H](c3ccc(-c4ccccc4F)cc3)[C@@H]2C1 | inactive
31 | CCS(=O)(=O)N1CCCCN2[C@H](CO)[C@@H](c3ccc(-c4cccc(C#N)c4)cc3)[C@@H]2C1 | inactive
32 | Cc1cccc(S(=O)(=O)N2CCCCN3[C@H](C2)[C@@H](c2ccc(-c4cccnc4)cc2)[C@@H]3CO)c1 | inactive
33 | N#C[C@@H]1[C@H](c2ccccc2/C=C/c2ccccc2)[C@H](CO)N1S(=O)(=O)c1ccc(F)cc1 | inactive
34 | CCCC(=O)Nc1ccc2c(c1)OC[C@@H](C)N(Cc1cccc(F)c1)C[C@@H](C)[C@H](OC)CN(C)C2=O | inactive
35 | CC(C)NC(=O)N1[C@H](CO)[C@@H](c2ccccc2)C12CN(Cc1ccc(Cl)cc1)C2 | inactive
36 | CO[C@H]1CN(C)C(=O)c2cc(NC(=O)Cc3ccccc3)ccc2OC[C@H](C)N(C(=O)c2ccccc2F)C[C@H]1C | inactive
37 | CCCNC(=O)Nc1ccc2c(c1)OC[C@H](C)N(Cc1ccc(-c3ccccn3)cc1)C[C@H](C)[C@H](OC)CN(C)C2=O | inactive
38 | COc1cccc(S(=O)(=O)N2CCC3(CC2)CN[C@H](CO)c2[nH]c4cc(OC)ccc4c23)c1 | inactive
39 | C[C@@H]1CN([C@H](C)CO)S(=O)(=O)c2ccc(C#Cc3ccccc3)cc2O[C@H]1CN(C)C(=O)C1CC1 | inactive
40 | CO[C@@H]1CN(C)C(=O)c2ccc(NC(=O)c3ccc4c(c3)OCO4)cc2OC[C@@H](C)N(Cc2ccc3c(c2)OCO3)C[C@H]1C | inactive
41 | COc1ccc2c3c([nH]c2c1)[C@@H](CO)N(Cc1cc(F)ccc1F)CC31CCN(C(=O)C2CCC2)CC1 | inactive
42 | CCS(=O)(=O)N1CCCCN2[C@H](CO)[C@H](c3ccc(-c4cccc(C#N)c4)cc3)[C@@H]2C1 | inactive
43 | CCS(=O)(=O)N1CCCCN2[C@H](CO)[C@H](c3ccc(-c4cccc(C#N)c4)cc3)[C@H]2C1 | inactive
44 | O=C(c1cnccn1)N1CC(=O)N2[C@@H](CO)[C@H](c3ccc(C#CCc4ccccc4)cc3)[C@@H]2C1 | inactive
